Screening results: PubChem BioAssay, National Center for Advancing Translational Sciences (NCATS)
FLuc inh: blocks purified firefly luciferase enzyme activity; P08659; purified P. pyralis luciferase, luminescence, biochemical; Potency, µM (highest dose often 115 µM), hits mostly inhibitors; hit rate 2.5% among 76,000; AID 1347043; also: nearly all actives have a fitted effect of over 65% in size
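Cell-free enzyme assay, 10nM P. pyralis luciferase, luciferin and ATP each at 10uM. Inhibition profiled over a 6-point titration, read as luminescence.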
hNpr1 antagonist: antagonists of human natriuretic peptide receptor Npr1. hit rate 1.6% among 76,000. Potency, µM (doses to about 46.3 µM), for the others: at the highest dose activity change, negative = inhibition, usual class: inhibitors. HEK293 hNpr1 GloSensor cGMP, ANP-stimulated luminescence. P16066; calls by dose curve; also: nearly all actives have a fitted effect of over 60% in size
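Compound pre-incubated 30 min at room temperature on GloSensor-loaded HEK293 cells stably carrying hNpr1 and the pGS-40F cGMP biosensor. Stimulation uses hNppA at 0.1 nM final; luminescence is taken at baseline and 20 min post-agonist.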
HEK293 tox: kills HEK 293 cells | HEK 293 viability, ATP luminescence (CellTiter-Glo), 48-72 h | Potency, µM (titrated, usually from 115 µM), inactives show at the highest dose activity change, negative = cytotoxicity, most hits filed as inhibitors | hit rate 6.6% among 94,000; also: nearly all actives have a fitted effect of over 60% in size
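CellTiter-Glo luminescence (cellular ATP) was read after 48 or 72 hr of compound exposure at 37 degree Celsius. Cells were HEK 293 plated at 250 cells/well.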
NIH3T3 tox: NIH 3T3 cell cytotoxicity | NIH 3T3 viability, CellTiter-Glo ATP luminescence, 48-72 h | Potency, µM (doses to about 96.7 µM), inactives show at the top dose activity change, negative = cytotoxicity, most hits filed as inhibitors | hit rate 4.3% among 94,000 | AID 1345082; also: nearly all actives have a fitted effect of over 55% in size
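Luminescent ATP readout (CellTiter-Glo, 10 min RT) after 48 or 72 hr compound exposure of NIH 3T3 cells seeded at 400 cells/well in 1536-well format; quantitative HTS.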
GPT2 inh: inhibitors of human GPT2 alanine aminotransferase; Q8TD30; Recombinant GPT2, coupled pyruvate oxidase/HRP Amplex Red fluorescence; Potency, µM (titrated, usually from 57.7 µM), inactives show at the top dose activity change, negative = inhibition, most hits filed as inhibitors; hit rate 0.25% among 100,000; also: nearly all actives have a fitted effect of over 60% in size
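Recombinant GPT2 (10ng/uL) with 250uM a-KG and 2mM L-alanine, 30 min at room temperature, in HEPES pH 7.5 buffer. Pyruvate detected by pyruvate oxidase/HRP/Amplex Red fluorescence after 30 min in the dark; AOA (50uM) as positive control.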
Starred values were filed as active, the others as inactive; i = inactive; ? = inconclusive; . = no result shown; [ ] = dose if it differs, or a comment. Sampled rows, rich in hits. Any-hit rate of the full collection: about 10%. Unless noted, calls follow the shape of the dose curve; as a rule, active = well fitted curve in the direction sought with a large enough effect; inconclusive = small, poorly fitted or top-dose-only effect, or another doubt; inactive = no such curve, though single readings can be large; an effect the other way counts as inactive or inconclusive. % is scaled to controls: 0 for no effect and ±100 for the full control effect; potency is read from the fitted curve at half-maximal effect.

SMILES	FLuc inh	hNpr1 antagonist	HEK293 tox	NIH3T3 tox	GPT2 inh
COCCOc1ccc(C(=O)N[C@@H]2CN(C(=O)Nc3ccc(OC(F)(F)F)cc3)CCC[C@H]2O)cc1	i	-12.6%	?	?	-27.4%
COc1ccc(-c2cc(-c3cccc(OC)c3OC)cn3cncc23)cc1	?	0.5%[70.6 µM]	89.1µM*	?	-1.0%[88.5 µM]
CSc1ccc(-c2cccc(CN3CCC(NC(=O)Nc4ccccc4)CC3)c2)cc1	.	.	?	14.1µM*	.
COc1ccc(CNc2cc(Cl)nc3ccnn23)cc1	i	-24.4%[70.6 µM]	70.8µM*	?	4.6%[88.5 µM]
CNC(=O)c1cc(C)nc2onc(C3CCN(C(=O)C4CC4)C3)c12 (stereo not drawn)	.	.	-13.3%	-14.8%	.
CCc1nnc2ccc(NCc3ccc(F)cc3)nn12	i	-3.5%	?	?	i
O=C(NCc1ccc(Cl)cc1)c1cc(-c2ccccc2)c2nncn2n1	.	.	-4.4%	-8.1%	i
Cc1ccc(C)c(NC(=O)C2CCN(C(=O)c3ncn4c3COC(c3ccc(F)cc3)C4)CC2)c1 (stereo not drawn)	28.2µM*	-17.1%	-13.6%	-18.8%	-5.5%
Cc1noc(C)c1-c1cc(-c2ccccc2O)cn2cncc12	i	-20.1%[70.6 µM]	50.1µM*	25.1µM*	-1.8%[88.5 µM]
O=C(c1ccc2ccccc2c1)N1C[C@@H]2C[C@H](C1)c1ccc(NS(=O)(=O)Cc3ccccc3)c(=O)n1C2	i	3.3%	?	79.4µM*	i
CC(C)CNC(=O)CN1CN(c2ccccc2)C2(CCN(C(=O)NC3CCCCC3)CC2)C1=O	i	1.9%	-12.9%	?	i
Cc1noc(C)c1-c1cc2c(cc(C)n2C)c(-c2ccnn2C)n1	i	-4.8%[70.6 µM]	?	?	4.1%[88.5 µM]
CCOC(=O)C1(Cc2cccc(C(F)(F)F)c2)CCN(Cc2cn(CC)nc2C)CC1	i	?	20µM*	?	0.9%
c1cncc(CN2CC[C@H](c3nc4ccccc4[nH]3)C2)c1	i	-11.1%[70.6 µM]	?	-14.3%[230 µM]	0.8%[88.5 µM]
Oc1ccccc1-c1cc(-c2cccnc2)c2cncn2c1	i	-21.5%[70.6 µM]	100µM*	?	-14.0%[88.5 µM]
O=C1Cc2c(-c3cccc(CO)c3)n[nH]c2CN1c1ccccc1	i	7.7%[70.6 µM]	-9.9%[172 µM]	?	-2.6%[88.5 µM]
Cc1ccc(OCc2nc(C3CN(C(=O)CCCc4ccccc4)C3)no2)cc1	.	.	?	?	-0.5%
Cc1ccc(C(=O)NC2CCN(c3nccc(Nc4ccccc4Cl)n3)CC2)cc1	.	.	1.3%	-2.4%	-4.8%
CCN(C)C(=O)C(C)N1CCc2onc(-c3ccc(-c4ccccc4)cc3)c2C1 (stereo not drawn)	20µM*	?	?	?	?
Cc1cc(C)n(CCC(=O)N2CCC(CC(=O)N(C)Cc3ccccc3)C2)n1 (stereo not drawn)	.	.	-1.8%	-13.0%	i
CC(C)c1ccc(CN2CCc3ncc(C(=O)Nc4ccccc4)n3CC2)cc1	i	-24.9%[70.6 µM]	31.6µM*	28.2µM*	-22.8%[88.5 µM]
O=C(NCC1CC1)c1ccc2nnc(C3CCCC3)n2c1	.	.	2.4%[172 µM]	-9.5%[138 µM]	i
OCc1cccc(-c2ccc3ncc(Nc4ccc(OCCN5CCCC5)cc4)n3n2)c1	i	6.3%[70.6 µM]	100µM*	?	i
C=C1[C@H](OC(C)=O)[C@H]2[C@@H](OC(C)=O)[C@](C)(OC(C)=O)C[C@]2(OC(C)=O)C(=O)[C@H](C)/C=C/C(C)(C)C(=O)[C@H](OC(=O)C(C)C)[C@H]1OC(C)=O	.	.	.	.	i
CC(C)CCNC(=O)c1cnc2n1CCN(Cc1ccc(C(C)C)cc1)CC2	i	?	56.2µM*	?	i
